Test results published in PubChem BioAssay AID2221 (Broad Institute, 2009).
The campaign covered roughly 290,000 compounds. About 2,200 (0.76%) were called active. Rule as the data show it: active = inhibition above about 30%; inconclusive = no clear call, values can overlap the other calls; inactive = below that. This excerpt belongs to a sample that is enriched for actives.

These compounds were tested against Protein RecA (Mycobacterium tuberculosis (strain ATCC 25618 / H37Rv)) (UniProt P9WHJ3) (assay: Mtb RecA intein splicing inhibitors, primary screen, biochemical, fluorescence, HTS (AID 2221;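 also: 0% = vehicle wells and 100% = reference inhibitor control wells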)). Conditions: cell-free RecA intein splicing, stronger effect = higher value, concentration not given here.
Chain of Protein RecA (Mycobacterium tuberculosis (strain ATCC 25618 / H37Rv)) (P9WHJ3 whole entry, looked up): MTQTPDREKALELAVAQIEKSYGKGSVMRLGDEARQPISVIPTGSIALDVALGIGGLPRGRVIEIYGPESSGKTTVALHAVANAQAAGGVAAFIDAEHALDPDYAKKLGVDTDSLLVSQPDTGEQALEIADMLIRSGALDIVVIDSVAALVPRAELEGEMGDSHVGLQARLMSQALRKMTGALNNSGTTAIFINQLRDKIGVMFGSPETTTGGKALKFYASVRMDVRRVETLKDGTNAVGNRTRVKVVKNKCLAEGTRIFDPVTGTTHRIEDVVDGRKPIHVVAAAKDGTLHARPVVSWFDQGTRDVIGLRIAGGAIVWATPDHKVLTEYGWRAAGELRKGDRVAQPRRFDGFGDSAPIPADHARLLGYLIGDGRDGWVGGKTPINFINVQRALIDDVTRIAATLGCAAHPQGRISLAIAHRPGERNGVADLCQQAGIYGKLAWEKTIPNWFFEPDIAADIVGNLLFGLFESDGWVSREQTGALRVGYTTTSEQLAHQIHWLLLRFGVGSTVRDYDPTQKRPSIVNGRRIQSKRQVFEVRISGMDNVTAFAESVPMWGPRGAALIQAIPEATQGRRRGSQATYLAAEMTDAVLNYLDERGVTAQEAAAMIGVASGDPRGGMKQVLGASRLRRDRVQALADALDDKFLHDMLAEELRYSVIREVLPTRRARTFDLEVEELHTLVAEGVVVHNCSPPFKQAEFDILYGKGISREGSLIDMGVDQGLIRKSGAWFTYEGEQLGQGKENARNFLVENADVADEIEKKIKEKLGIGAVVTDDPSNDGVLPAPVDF

Row | Structure (SMILES) | inhibition
1 | CC(=O)c1cccc(NC(=O)C2COc3ccccc3O2)c1 (centres undefined) | 0.944% (inactive)
2 | Cc1ccccc1C(=O)N1CCC(C(=O)Nc2ccc(S(=O)(=O)N(C)C(C)C)cc2)CC1 | 0.242% (inactive)
3 | O=C(CN1CCN(C(=S)NC2CCCC2)CC1)Nc1ccc(Oc2ccccc2)cc1 | 5.42% (inactive)
4 | CCOc1ccc(C(CC(=O)O)NC(=O)Cc2ccccc2)cc1OC (centres undefined) | -1.09% (inactive)
5 | Cc1[nH]c(C)c(S(=O)(=O)N2CCN(c3cccc(C(F)(F)F)c3)CC2)c1C(=O)N1CCCC1 | 0.869% (inactive)
6 | CCOC(=O)C1=C(c2ccccc2)NC(=S)NC1c1ccc(Cl)cc1 (centres undefined) | 8.84% (inactive)
7 | CCOC(=O)/C(=N\Nc1ccccc1[N+](=O)[O-])c1csc(Nc2ccccc2)n1 | -3.85% (inactive)
8 | CCN1CCN(c2ccc(NC(=O)c3cnccn3)cc2)CC1 | -0.413% (inactive)
9 | Cc1cccc(CS(=O)(=O)c2ncc(Cl)c(C(=O)Nc3ccc(F)cc3)n2)c1 | 31.6% (active)
10 | Cc1ccsc1/C=N/Nc1ccc(Cl)nn1 | 0.218% (inactive)
11 | CC(C)Oc1ccc(CCC(=O)NNC(=S)NCc2ccccc2)cc1 | 0.193% (inactive)
12 | CCc1cc(CNC(=O)CC2C(=O)NCCN2Cc2ccccc2C(F)(F)F)on1 (centres undefined) | -0.415% (inactive)
13 | Cc1nn(C)c(C)c1NS(=O)(=O)c1ccc(OC(F)(F)F)cc1 | 0.692% (inactive)
14 | COc1ccc(S(=O)(=O)/N=C2\C=C(NS(=O)(=O)c3ccccc3)C(=O)c3ccccc32)cc1 | 36.2% (active)
15 | CC(=O)n1c(C=Nc2ccccc2)c(O)c2ccccc21 | -25.1% (inactive)
16 | Cc1oc2cc([N+](=O)[O-])c(O)c([N+](=O)[O-])c2c1C(=O)c1ccc(Br)cc1 | 41.5% (active)
17 | COc1ccc(-c2nnc(SCC(=O)Nc3cccnc3Cl)n2C)cc1 | -0.381% (inactive)
18 | Cc1cc(C)cc(NC(=O)C2CCN(c3nc(C)cc(C)n3)CC2)c1 | -1.54% (inactive)
19 | CCN(CC)S(=O)(=O)c1cc([N+](=O)[O-])ccc1NNC(=O)Nc1ccccc1 | 0.713% (inactive)
20 | CCCc1[nH]nc2c1C(C1CC=CCC1)C(C#N)=C(N)O2 (centres undefined) | 4.97% (inactive)
21 | CC(=O)Nc1cccc(NC(=O)CSc2nccn2Cc2ccc(F)cc2)c1 | -1.4% (inactive)
22 | Cc1cccc(OCc2ccc(C(=O)Nc3ccc(F)cc3)cc2)c1 | -2.68% (inactive)

Row | Structure (SMILES) | inhibition
23 | Cc1ccc(CS(=O)(=O)c2ncc(Cl)c(C(=O)Nc3nnc(C)s3)n2)cc1 | 61% (active)
24 | O=C(Nc1ccccc1Cl)/C(Cl)=C(\Cl)S(=O)c1ccccc1 (centres undefined) | 97% (active)
25 | O=C(CCS(=O)(=O)c1ccccc1Cl)Nc1ccc(S(=O)(=O)Nc2ncccn2)cc1 | -0.502% (inactive)
26 | COC(=O)c1cn(C(=O)c2ccc(Cl)cc2)c2ccccc12 | -1.64% (inactive)
27 | O=C(Nc1ccccc1)c1ccc(NC(=O)c2cccs2)cc1 | -3.07% (inactive)
28 | S=c1nccc(-c2cc(Cl)sc2Cl)[nH]1 | 2.58% (inactive)
29 | O=[N+]([O-])c1ccc2nc(-c3ccccn3)[nH]c2c1 | 0.606% (inactive)
30 | Cc1nnc(NC(=O)C(c2ccccc2)c2ccccc2)s1 | 1.12% (inactive)
31 | Cc1nnc(NC(=O)CCCOc2ccccc2)s1 | -1.92% (inactive)
32 | COc1ccc(NC(=O)c2cnc(NS(=O)(=O)c3ccccc3)nc2)cc1 | 0.334% (inactive)
33 | O=S(=O)(Nc1ccccn1)c1ccc(Oc2ccccc2)cc1 | -0.988% (inactive)
34 | COc1cccc(CN(C)C(=O)CC23CC4CC(CC(C4)C2)C3)c1OC | 9.37% (inactive)
35 | COC(=O)CC1=NN(c2ccccc2)C(=O)C1 | 76.6% (active)
36 | Nc1nc(-c2ccccc2)cc(-c2ccccc2)n1 | 6.87% (inactive)
37 | O=C(C1CCN(Cc2ccc(Cl)cc2)CC1)N1CCN(Cc2ccc3c(c2)OCO3)CC1 | -0.0543% (inactive)
38 | COc1cc(C(=S)N2CCOCC2)cc(OC)c1OC(=O)c1cc([N+](=O)[O-])cc([N+](=O)[O-])c1 | -0.59% (inactive)
39 | N#Cc1c(N)n(CCOC(=O)c2ccc(Cl)cc2)c2nc3ccccc3nc12 | 51.9% (active)
40 | CN(c1cccc(NC(=O)Nc2ccc(Cl)cc2)c1)S(C)(=O)=O | 4.89% (inactive)
41 | NC(=O)C[C@@H]1NC(=O)CNC(=O)c2cc([N+](=O)[O-])cc(I)c2NCCC(C(N)=O)NC1=O (some centres undefined) | 1.58% (inactive)
42 | CCOc1ccc(C2NC(=S)NC3=C2CCc2ccccc23)cc1 (centres undefined) | 15% (inactive)
43 | O=C(CSC1=NCCS1)Nc1nc(-c2ccccc2)cs1 | 37.4% (active)
44 | CCOC(=O)CSc1nnc(CNC(=O)c2cccs2)n1-c1cc(OC)ccc1OC | -0.643% (inactive)
